For some of these results: Measured potencies and affinities stand elsewhere.

Consider eleven molecules from ChEMBL document CHEMBL3988442, “University of Dundee, Small-Polar-MMV Screening Library” (2021).

Holding throughout (parameters): scale not given: direction of the effect not stated beside the values
The target in experiment [1] is Protein translocase subunit SecA (Escherichia coli (strain K12)) (UniProt P10408). The experiment is described as follows: Assay to Identify E. coli SecA ATPase Inhibitors. It is filed as functional. Conditions: 30 µM.
Protein translocase subunit SecA (Escherichia coli (strain K12)), sequence (P10408 whole entry): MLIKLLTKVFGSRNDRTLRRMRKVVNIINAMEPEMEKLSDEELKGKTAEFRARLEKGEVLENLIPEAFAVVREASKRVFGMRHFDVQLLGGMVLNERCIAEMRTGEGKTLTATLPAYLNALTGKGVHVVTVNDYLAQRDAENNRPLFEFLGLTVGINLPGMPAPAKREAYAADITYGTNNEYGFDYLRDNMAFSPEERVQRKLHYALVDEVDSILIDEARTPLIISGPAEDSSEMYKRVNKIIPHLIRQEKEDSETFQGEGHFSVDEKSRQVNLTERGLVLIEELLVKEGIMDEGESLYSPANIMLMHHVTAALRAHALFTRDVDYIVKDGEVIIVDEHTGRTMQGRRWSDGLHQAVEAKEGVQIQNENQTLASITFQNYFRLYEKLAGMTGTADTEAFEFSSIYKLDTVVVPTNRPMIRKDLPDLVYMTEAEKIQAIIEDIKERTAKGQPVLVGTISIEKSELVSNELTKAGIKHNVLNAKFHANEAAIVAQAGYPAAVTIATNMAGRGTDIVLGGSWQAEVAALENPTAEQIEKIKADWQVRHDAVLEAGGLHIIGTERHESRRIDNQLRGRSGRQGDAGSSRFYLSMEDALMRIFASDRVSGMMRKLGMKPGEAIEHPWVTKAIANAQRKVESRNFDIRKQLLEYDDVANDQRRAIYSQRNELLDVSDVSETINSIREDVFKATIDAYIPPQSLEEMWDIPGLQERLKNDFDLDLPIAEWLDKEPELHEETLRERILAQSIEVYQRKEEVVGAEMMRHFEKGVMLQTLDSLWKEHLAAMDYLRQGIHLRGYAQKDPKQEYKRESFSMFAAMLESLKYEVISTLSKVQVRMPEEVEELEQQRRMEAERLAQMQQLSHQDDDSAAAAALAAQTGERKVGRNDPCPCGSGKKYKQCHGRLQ
Experiment [2] addresses T1, Ubiquitin-activating enzyme e1, putative (Leishmania donovani (strain BPK282A1)) (UniProt E9BSI1).
T1 sequence (whole entry): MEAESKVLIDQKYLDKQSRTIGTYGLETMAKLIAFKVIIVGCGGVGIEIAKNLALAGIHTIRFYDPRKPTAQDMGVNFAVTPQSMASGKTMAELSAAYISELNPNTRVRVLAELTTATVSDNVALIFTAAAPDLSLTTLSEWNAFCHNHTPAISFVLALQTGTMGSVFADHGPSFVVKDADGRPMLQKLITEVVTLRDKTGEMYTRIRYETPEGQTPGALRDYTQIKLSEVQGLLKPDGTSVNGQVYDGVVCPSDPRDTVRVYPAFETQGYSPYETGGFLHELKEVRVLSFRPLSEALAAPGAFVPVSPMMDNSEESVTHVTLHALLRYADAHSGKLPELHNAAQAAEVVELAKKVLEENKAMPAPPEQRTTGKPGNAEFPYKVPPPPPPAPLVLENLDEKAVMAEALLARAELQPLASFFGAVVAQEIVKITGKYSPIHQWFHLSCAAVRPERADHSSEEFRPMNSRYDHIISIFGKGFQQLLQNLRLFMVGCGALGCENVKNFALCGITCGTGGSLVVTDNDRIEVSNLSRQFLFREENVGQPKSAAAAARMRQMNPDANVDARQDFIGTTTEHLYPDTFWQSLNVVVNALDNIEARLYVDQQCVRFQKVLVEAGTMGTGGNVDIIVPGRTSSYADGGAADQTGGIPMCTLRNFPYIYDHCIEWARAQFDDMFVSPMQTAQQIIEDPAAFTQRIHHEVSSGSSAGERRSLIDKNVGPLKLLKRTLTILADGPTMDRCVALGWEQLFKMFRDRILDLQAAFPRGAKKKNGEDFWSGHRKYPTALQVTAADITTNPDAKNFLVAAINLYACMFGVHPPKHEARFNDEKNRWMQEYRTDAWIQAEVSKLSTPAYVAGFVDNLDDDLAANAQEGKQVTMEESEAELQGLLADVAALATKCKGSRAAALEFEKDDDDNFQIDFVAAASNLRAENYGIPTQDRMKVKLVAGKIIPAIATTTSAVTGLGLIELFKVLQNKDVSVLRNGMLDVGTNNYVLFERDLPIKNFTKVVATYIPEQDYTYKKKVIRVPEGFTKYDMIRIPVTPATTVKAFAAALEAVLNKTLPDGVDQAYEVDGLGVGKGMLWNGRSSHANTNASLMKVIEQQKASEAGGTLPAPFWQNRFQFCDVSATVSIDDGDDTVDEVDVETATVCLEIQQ
The experiment is described as follows: Leishmania donovani Ubiquitin Activating Enzyme (LdE1). Conditions: 30 µM. It is filed as functional.

Experiment [3] has as its target AMP-activated protein kinase, AMPK (Homo sapiens) (UniProt P54646+O43741+P54619+Q9UGJ0+Q9Y478+Q13131+Q9UGI9). The experiment is described as follows: AMP-dependent Kinase enzyme assay. An in vitro enzyme assay that detects ADP turnover that is directly proportional to AMPK activity. This uses naive AMPK that is activated during the assay with MK-8722. Type of experiment: functional. Particulars: 30 µM.

The target in experiment [4] is Sialic acid-binding Ig-like lectin 9 (Homo sapiens) (UniProt Q9Y336). The experiment in a line: Hs-Siglec9 ALPHAscreen SOP 20170721. Conditions: 10 µM. For orientation: Bead proximity is the source of the signal in Alpha formats.
Sialic acid-binding Ig-like lectin 9 (Homo sapiens), sequence (Q9Y336 whole entry): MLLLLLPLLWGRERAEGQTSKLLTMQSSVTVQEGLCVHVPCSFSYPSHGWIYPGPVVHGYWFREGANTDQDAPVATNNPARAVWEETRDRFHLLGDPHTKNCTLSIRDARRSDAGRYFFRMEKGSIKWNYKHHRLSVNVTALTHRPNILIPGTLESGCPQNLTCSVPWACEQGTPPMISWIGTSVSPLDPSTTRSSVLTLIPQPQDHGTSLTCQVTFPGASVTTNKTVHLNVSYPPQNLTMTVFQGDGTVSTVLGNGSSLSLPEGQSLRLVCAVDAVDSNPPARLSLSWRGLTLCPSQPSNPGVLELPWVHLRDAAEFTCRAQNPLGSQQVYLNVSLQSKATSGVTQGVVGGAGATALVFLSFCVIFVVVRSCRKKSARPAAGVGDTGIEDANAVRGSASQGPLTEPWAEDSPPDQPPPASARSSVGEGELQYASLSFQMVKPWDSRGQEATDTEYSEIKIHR
Another experiment deals with Trypanosoma cruzi. The experiment in a line: Trypanosoma cruzi phosphomannomutase and mannose-1-phosphate guanylyltransferase assay. It is filed as functional. Particulars: 10 µM.
For experiment [5], the target named is T2, Arginase-2, mitochondrial (Homo sapiens) (UniProt P78540).
T2 sequence (whole entry): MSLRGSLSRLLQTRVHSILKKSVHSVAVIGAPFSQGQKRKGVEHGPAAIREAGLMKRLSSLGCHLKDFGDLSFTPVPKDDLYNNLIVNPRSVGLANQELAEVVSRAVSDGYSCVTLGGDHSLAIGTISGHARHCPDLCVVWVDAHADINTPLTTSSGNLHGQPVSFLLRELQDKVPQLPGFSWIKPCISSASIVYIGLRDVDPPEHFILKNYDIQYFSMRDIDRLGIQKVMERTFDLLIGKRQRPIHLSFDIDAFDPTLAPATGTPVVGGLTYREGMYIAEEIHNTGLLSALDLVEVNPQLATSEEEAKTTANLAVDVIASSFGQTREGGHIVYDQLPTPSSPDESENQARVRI
The experiment in a line: in vitro enzyme assay to detect the production of urea directly proportional to the activity of Arginase II. Further: in the data most compounds retested in dose-response had high values. It is filed as functional. Conditions: 33.3 µM.

In experiment [6] the target is T3, Proteasome subunit beta (Trypanosoma cruzi) (UniProt O96673).
T3 sequence (whole entry): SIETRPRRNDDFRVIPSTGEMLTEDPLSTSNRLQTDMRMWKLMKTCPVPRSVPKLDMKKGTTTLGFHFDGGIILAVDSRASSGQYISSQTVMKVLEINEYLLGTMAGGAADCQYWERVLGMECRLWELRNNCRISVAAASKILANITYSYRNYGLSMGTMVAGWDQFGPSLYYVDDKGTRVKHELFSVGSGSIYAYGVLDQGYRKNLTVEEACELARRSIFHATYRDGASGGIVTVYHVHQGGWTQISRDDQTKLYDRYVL
The experiment is described as follows: Trypanosoma cruzi proteasome chymotrypsin-like activity (TcProtChymo) assay. Further: in the data most compounds retested in dose-response had high values. It is filed as functional. Conditions: 9.37 µM.

For another experiment, the species on record is Homo sapiens. The experiment in a line: To identify inhibition of the IFN signalling (Jak-Stat) pathway via expression of an eGFP reporter gene under the control of an IFN-stimulated response element (ISRE) containing MxA promoter. It is filed as functional. Particulars: 30 µM.
For experiment [7], the target named is T4, Tyrosyl-tRNA synthetase, putative (Trypanosoma cruzi (strain CL Brener)) (UniProt Q4DSP6).
T4 sequence (whole entry): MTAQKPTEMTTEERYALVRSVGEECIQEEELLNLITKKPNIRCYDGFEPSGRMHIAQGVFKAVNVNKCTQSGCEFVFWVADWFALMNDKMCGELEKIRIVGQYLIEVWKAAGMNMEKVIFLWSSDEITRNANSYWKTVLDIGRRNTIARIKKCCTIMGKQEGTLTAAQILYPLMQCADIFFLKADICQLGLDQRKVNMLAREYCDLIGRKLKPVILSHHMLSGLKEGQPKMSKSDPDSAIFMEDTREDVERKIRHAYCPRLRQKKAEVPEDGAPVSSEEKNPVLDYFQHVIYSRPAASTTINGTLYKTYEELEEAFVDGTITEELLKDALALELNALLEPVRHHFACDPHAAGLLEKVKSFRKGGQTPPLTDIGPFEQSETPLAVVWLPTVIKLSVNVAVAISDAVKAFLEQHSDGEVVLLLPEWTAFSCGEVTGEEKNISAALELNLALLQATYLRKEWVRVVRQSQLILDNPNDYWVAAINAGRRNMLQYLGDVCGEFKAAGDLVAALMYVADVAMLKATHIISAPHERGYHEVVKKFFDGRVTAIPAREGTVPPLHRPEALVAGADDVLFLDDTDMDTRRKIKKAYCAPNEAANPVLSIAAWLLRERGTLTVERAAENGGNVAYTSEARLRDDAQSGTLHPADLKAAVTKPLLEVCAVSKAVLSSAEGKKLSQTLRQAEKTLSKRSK
The experiment is described as follows: Trypanosoma cruzi tyrosyl tRNA synthetase (TcYRS) _High Tyrosine SOP. Further: in the data most compounds retested in dose-response had high values. Type of experiment: functional. Conditions: 30 µM.

The target in experiment [8] is T4, Tyrosyl-tRNA synthetase, putative (Trypanosoma cruzi (strain CL Brener)). The experiment in a line: Trypanosoma cruzi tyrosyl tRNA synthetase (TcYRS) SOP. Conditions: 30 µM. It is filed as functional.
For experiment [9], the target named is Chromo domain-containing protein 1 (Saccharomyces cerevisiae (strain ATCC 204508 / S288c) (Baker's yeast)) (UniProt P32657). The experiment in a line: ScCHD-1 Enzyme Inhibition Assay. Further: in the data most compounds retested in dose-response had high values. Conditions: 30 µM. It is filed as functional.
Chromo domain-containing protein 1 (Saccharomyces cerevisiae (strain ATCC 204508 / S288c) (Baker's yeast)), sequence (P32657 whole entry, the tested form may be a part): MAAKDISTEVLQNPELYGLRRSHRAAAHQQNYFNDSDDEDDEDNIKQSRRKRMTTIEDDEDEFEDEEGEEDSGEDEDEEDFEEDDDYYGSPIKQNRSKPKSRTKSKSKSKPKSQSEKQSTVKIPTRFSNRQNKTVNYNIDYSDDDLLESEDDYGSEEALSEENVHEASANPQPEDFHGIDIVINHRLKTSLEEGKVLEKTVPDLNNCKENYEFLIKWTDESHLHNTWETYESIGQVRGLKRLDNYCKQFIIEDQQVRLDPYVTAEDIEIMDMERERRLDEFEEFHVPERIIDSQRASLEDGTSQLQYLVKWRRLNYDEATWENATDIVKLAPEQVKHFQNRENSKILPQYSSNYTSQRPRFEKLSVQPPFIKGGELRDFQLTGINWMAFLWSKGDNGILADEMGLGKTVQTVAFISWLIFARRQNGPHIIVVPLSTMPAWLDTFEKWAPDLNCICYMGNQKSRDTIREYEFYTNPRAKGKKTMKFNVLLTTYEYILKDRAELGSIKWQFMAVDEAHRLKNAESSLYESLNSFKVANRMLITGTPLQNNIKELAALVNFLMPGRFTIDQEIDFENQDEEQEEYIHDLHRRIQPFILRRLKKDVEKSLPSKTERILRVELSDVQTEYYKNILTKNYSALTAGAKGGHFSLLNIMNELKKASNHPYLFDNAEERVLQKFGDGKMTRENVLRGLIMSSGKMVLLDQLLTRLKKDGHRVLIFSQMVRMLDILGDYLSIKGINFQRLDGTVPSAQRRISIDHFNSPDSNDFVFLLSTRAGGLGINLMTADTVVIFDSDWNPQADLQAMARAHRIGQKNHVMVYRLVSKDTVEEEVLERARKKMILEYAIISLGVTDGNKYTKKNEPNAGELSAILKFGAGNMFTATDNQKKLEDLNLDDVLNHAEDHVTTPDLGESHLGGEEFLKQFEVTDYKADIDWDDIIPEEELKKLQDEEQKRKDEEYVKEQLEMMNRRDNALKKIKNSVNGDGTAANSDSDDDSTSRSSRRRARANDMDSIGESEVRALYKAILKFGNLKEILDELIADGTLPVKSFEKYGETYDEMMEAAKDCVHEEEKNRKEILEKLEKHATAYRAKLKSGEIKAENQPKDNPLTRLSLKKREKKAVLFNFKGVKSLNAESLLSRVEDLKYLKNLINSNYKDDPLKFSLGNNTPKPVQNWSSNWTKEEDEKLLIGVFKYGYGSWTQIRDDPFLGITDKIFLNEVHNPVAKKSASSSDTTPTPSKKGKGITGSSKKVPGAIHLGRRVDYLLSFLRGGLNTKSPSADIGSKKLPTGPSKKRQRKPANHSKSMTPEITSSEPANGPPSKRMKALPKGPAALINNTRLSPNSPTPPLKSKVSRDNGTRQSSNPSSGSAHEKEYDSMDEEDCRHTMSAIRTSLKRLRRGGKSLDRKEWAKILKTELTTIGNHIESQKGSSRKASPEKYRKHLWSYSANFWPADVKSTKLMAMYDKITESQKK

On to `CC(C)c1csc(C2CCCN(C(=O)c3ccc(=O)n(C)n3)C2)n1` (stereo unspecified), for which the Percent Effect is -2.9% in experiment [1]; 13.5% in [2]; -11.4% in experiment [3]; -0.23% in experiment [4]; -1.86% in the experiment with Trypanosoma cruzi; 1.74% in [5]. Moreover, the Percent Effect in [6] is 7.3%; in the experiment listed under Homo sapiens it was 26%; in experiment [7] it was 4.3%; in experiment [8], 11.1%; in experiment [9] it was -5.6%.
Turning to `O=C(CN1CCC(c2ccnn2CCO)CC1)NCc1cccs1`, the Percent Effect in [1] was -3.33%; in [2], 15.2%; in experiment [3] it was -3.55%; in [4], -6.32%; in the experiment on Trypanosoma cruzi, 1.23%; in experiment [5] it was 1.52%. The Percent Effect in experiment [6] was 2.87%; in the experiment filed under Homo sapiens, -10.7%; in experiment [7], 8.37%; in experiment [8], 24.1%; in experiment [9] it was -5.84%.
Regarding `CC(C)CC(=O)N1CCc2nc(N3CCOCC3)nc(NC(C)C)c2C1`, the Percent Effect in experiment [1] is -4.18%; in [2], 2.67%; in experiment [3] it was 12.4%; in experiment [4] it was -0.324%; in the experiment with Trypanosoma cruzi, -1.57%; in [5] it was 2.56%. In addition, the Percent Effect in [6] is 2.03%; in the experiment listed under Homo sapiens it was 8.78%; in experiment [7] it was 9.57%; in [8], 14.1%; in [9], -8.4%.
On to `Cc1csc(N2CCN(C(=O)Cc3ccc(C)s3)CC2)n1`, for which the Percent Effect in experiment [1] was -4.68%; in experiment [2] it was 10.8%; in experiment [3], -9.36%; in experiment [4], 4.82%; in the experiment with Trypanosoma cruzi, -6.89%; in [5] it was -5.61%. The Percent Effect in experiment [6] is 25.2%; in the experiment listed under Homo sapiens it was 15.8%; in experiment [7], 12.3%; in [8], 11.1%; in experiment [9] it was 1.36%.
On to `Cc1cn2c(n1)CCC(NC(=O)c1ccc(CS(C)(=O)=O)o1)C2` (stereo unspecified), for which the Percent Effect was -2.09% in [1]; 7.89% in [2]; 0.931% in experiment [3]; 9.84% in experiment [4]; 4.13% in the experiment on Trypanosoma cruzi; 0.766% in experiment [5]. Moreover, the Percent Effect is 9.52% in [6]; 3.27% in the experiment filed under Homo sapiens; 3.43% in [7]; 9.76% in [8]; -9.57% in experiment [9].
Take `Cc1cc(F)cc(S(=O)(=O)NCCCN2CCC(O)CC2)c1`: the Percent Effect in [1] was 1.42%; in experiment [2] it was 15.6%; in experiment [3], 0.172%; in [4] it was 0.431%; in the experiment on Trypanosoma cruzi, -0.688%; in experiment [5], 5.52%. Besides, the Percent Effect was determined as 14.6% in [6]; 10.8% in the experiment listed under Homo sapiens; 7.53% in experiment [7]; 23.5% in [8]; 1.36% in experiment [9].
As to `Cc1nccn1C1CCCN(C(=O)C2=NN(C)C(=O)CC2)C1` (stereo unspecified), the Percent Effect in experiment [1] is -0.962%; in experiment [2], 18.9%; in experiment [3], 2.88%; in experiment [4], -10.1%; with Trypanosoma cruzi it was -3.68%; in [5], -4.81%. The Percent Effect in experiment [6] was 20.9%; in the experiment filed under Homo sapiens it was 23.8%; in experiment [7], 4.43%; in experiment [8], 6.17%; in [9], -3.99%.
As to `COc1ccc(CN2CCCC(Cn3nc(C)nc3C)C2)cc1F` (stereo unspecified), the Percent Effect in experiment [1] is -2.67%; in experiment [2], -3.8%; in experiment [3], 7.97%; in experiment [4], -1.91%; in the experiment on Trypanosoma cruzi, 5.64%; in experiment [5] it was -1.94%. Further, the Percent Effect in [6] is 0%; in the experiment filed under Homo sapiens, 5.94%; in [7], -2.08%; in experiment [8], 2.53%; in experiment [9] it was 4.68%.
With `NC(=O)N1CCC2(CCN(Cc3cccc(F)c3)CC2)CC1`, the Percent Effect in experiment [1] was -2.86%; in [2] it was 5.2%; in experiment [3], -0.226%; in [4], 14.9%; with Trypanosoma cruzi, 1.67%; in experiment [5], -9.65%. Also, the Percent Effect in experiment [6] is 14.3%; in the experiment filed under Homo sapiens, 5.51%; in experiment [7] it was 5.38%; in experiment [8], 11.1%; in [9], -1.58%.
Take `CN(C)CCNC(=O)c1cnc2c(c1)nc(-c1ccccc1Cl)n2C`: the Percent Effect in [1] was -0.258%; in experiment [2], 8.11%; in [3], -1.84%; in experiment [4], 30.9%; in the experiment on Trypanosoma cruzi, 3.81%; in experiment [5], 1.74%. Moreover, the Percent Effect in experiment [6] is 9.36%; in the experiment listed under Homo sapiens it was 17.4%; in experiment [7], 7.53%; in experiment [8], 16.1%; in experiment [9], -5.45%.
Consider `CC(C)n1c(C2CCCN(Cc3ccnn3C)C2)nc2ccccc21` (stereo unspecified), for which the Percent Effect in [1] was -5.27%; in experiment [2], 5.33%; in experiment [3] it was 6.84%; in [4], 4.6%; in the experiment on Trypanosoma cruzi it was 6.5%; in [5] it was -1.63%. In addition, the Percent Effect in experiment [6] is 6.78%; in the experiment listed under Homo sapiens it was 18.1%; in experiment [7], 2.13%; in experiment [8], 14.1%; in experiment [9] it was -3.27%.
